Screening results from PubChem.
KB-V1 cytotox = kills drug-selected multidrug resistant KB-V1 cells; 3.4% of 400,000 active; AID 1347076; KB-V1 MDR cells viability, CellTiter-Glo, 72 h; Potency, µM (highest dose often 46.1 µM), usual class: cytotoxic; further: on the % scale 0 is the no-effect control and ±100 the full control effect; nearly all actives have a fitted effect of over 60% in size
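Cells of the MDR subline KB-V1 are plated, dosed with compound at multiple concentrations, and incubated 72 h at 37 degrees C; CellTiter-Glo is then added and luminescence read after 10 min.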
S2 tox = reduces viability in counter-screen for ATXN expression inhibitors. S2 cells (HEK-293 line with an ATXN2-luciferase reporter) viability, CellTiter-Fluor protease fluorescence, 24 h. 0.49% of 400,000 active. AID 651635. Potency, µM (series often up to 56.7 µM), most hits filed as cytotoxic; further: nearly all actives have a fitted effect of over 40% in size
ATXN2 expr inh = inhibitors of ATXN2 expression; HEK-293 ATXN2-luciferase reporter, luminescence, 24 h; Potency, µM (series often up to 57 µM), inactives show top-dose activity change, negative = inhibition, most hits filed as inhibitors; 0.72% of 360,000 active; AID 1745845; further: on the % scale 0 is the no-effect control and ±100 the full control effect; nearly all actives have a fitted effect of over 55% in size
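qHTS (up to 57 uM final) was run with 24 h compound exposure of reporter cells at 37 °C. Each well was multiplexed: SteadyGlo luminescence measured ATXN2-luciferase expression after a fluorogenic Gly-Phe-AFC viability readout (25 uM final).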
KB-3-1 cytotox = KB-3-1 parental cell cytotoxicity. Potency, µM (top dose mostly 46.1 µM), most hits filed as cytotoxic. 1.4% of 400,000 active. KB-3-1 viability, CellTiter-Glo ATP luminescence, 72 h. AID 1347075; further: on the % scale 0 is the no-effect control and ±100 the full control effect; nearly all actives have a fitted effect of over 60% in size
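Cytotoxicity in the drug-sensitive parental line KB-3-1 was scored as loss of CellTiter-Glo luminescence following 72 h incubation with compound. Values come from curve fitting of normalized concentration-response data.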
HT1080 IDH1KD tx = HT-1080 IDH1 knockdown cell toxicity (counter line); HT-1080 IDH1 knockdown viability, ATP luminescence, 48 h; Potency, µM (doses to about 46.1 µM), without a hit: at the top dose activity, negative = toxicity, actives largely listed as cytotoxic; 2% of 360,000 active; AID 686971;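 further: 0% = DMSO wells and -100% = cell-free medium wells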
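IDH1KD HT-1080 cells, 750/well, RPMI + 5% FBS; compound pinned after 2 h settling; 48 h, 37 °C; CellTiter-Glo luminescence; % activity normalised to DMSO and no-cell wells; curves fitted, classed by r2 and efficacy.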
HT1080NT lethal = kills 2HG-producing HT-1080-NT fibrosarcoma cells; Potency, µM (top dose mostly 46.1 µM), inactives show at the highest dose activity, negative = less viability, actives largely listed as cytotoxic; HT-1080-NT fibrosarcoma viability, CellTiter-Glo ATP luminescence, 48 h; 1.6% of 360,000 active; AID 686970;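 further: NT is the 2HG producing partner of a matched IDH1 knockdown line; 0% = DMSO-treated cells and -100% = media-only wells without cells; nearly all actives have a fitted effect of over 55% in size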
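Toxicity toward the 2HG-producing NT line was scored as %Activity, normalised to DMSO and no-cell wells, from CellTiter-Glo luminescence after 48 hours' treatment.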
Starred values were filed as active, the others as inactive; i = inactive; ? = inconclusive; · = no result given; ! = not confirmed by another sample; [ ] = remark or other dose. The list is not random: actives were taken first. Their share in the collection is about 6.2%. The call rests on the fitted dose curve; in most records, active means well fitted curve in the direction sought with a large enough effect; inconclusive means small, poorly fitted or top-dose-only effect, or another doubt; inactive means no such curve, though single readings can be large; an effect the other way counts as inactive or inconclusive. Potency means the concentration at half of the fitted maximal effect.

SMILES	KB-V1 cytotox	S2 tox	ATXN2 expr inh	KB-3-1 cytotox	HT1080 IDH1KD tx	HT1080NT lethal
CCOC(=O)c1c(C)[nH]c(C)c1S(=O)(=O)NCC(=O)Nc1cccc(Cl)c1	?	?	-3%	i	·	·
COc1ccc(C(=O)OCc2cc(C)ccc2C)cc1S(=O)(=O)N1CCCC1	5.2µM*	i	3%	i	-1%	-6%
COC(=O)c1ccc2c(c1)C(C)(C)C(/C=C/c1ccc(OC)c(OC)c1OC)=[N+]2C	i	?	25µM*	5.2µM*	12µM*	12µM*
CCOC(=O)N1CCN(S(=O)(=O)c2ccc(C(=O)N(CCCN(C)C)c3nc4ccc(CC)cc4s3)cc2)CC1	i	i	?	i	16µM*	?
CCOC(=O)C1=C(Cn2cnc3ccccc32)NC(=O)NC1c1cc(C)ccc1C (centres undefined)	?	32µM*	?	i	?	?
Nc1c(C(=O)Nc2ccccc2)c2nc3ccccc3nc2n1CCCN1CCOCC1	?	i	?	i	18µM*	23µM*
CC1(C(=O)NCC2CC2)Cc2c(-c3cccc(C(N)=O)c3)ccnc2O1 (centres undefined)	?	i	9%	i	0%	-16%
CCCCOc1cccc(C(=O)NC(=S)Nc2cccnc2)c1	18µM*	i	-2%	i	1%	-3%
CC(=O)N[C@H]1[C@H]([C@H](O)[C@H](O)CO)OC(C(=O)O)=C[C@@H]1N=C(N)N	·	i	8%	·	·	·
Cc1nn(-c2ccccc2)c(C)c1/C=N/NC(=O)c1cc(-c2cccs2)[nH]n1	?	?	-8%	0.52µM*	?	?
O=C(Nc1ccc(Cl)cc1C(=O)Nc1ccc(Br)cn1)c1ccco1	5.2µM*	i	1%	i	?	-16%
COc1ccccc1NC(=O)n1ncc2c(C)cccc21	?	?	11%	i	·	·
CCCS(=O)(=O)Nc1cc(-c2cn3cccc(C)c3n2)ccc1C	i	i	37%	i	·	·
Cc1ccc(-c2noc(CCC(=O)NCC3CCCO3)n2)cc1 (centres undefined)	21µM*	i	11%	i	-23%	-14%
C[C@@H]1C[C@H]2[C@@H]3CCC4=CC(=O)C=C[C@]4(C)[C@@]3(F)[C@@H](O)C[C@]2(C)[C@@]1(O)C(=O)COC(=O)c1ccncc1	·	i	-2%	·	·	·
CCn1cc(C(=O)N2CCN(c3ccccn3)CC2)c2cc(OC)c(OC)cc2c1=O	16µM*	i	0%	i	-12%	4%
COc1ccc(S(=O)(=O)NCCSc2nnnn2-c2ccccc2)cc1OC	i	i	-7%	i	·	·
CCC(C(=O)NCc1ccccc1OC)n1nc(C)n2c(cc3sccc32)c1=O (centres undefined)	i	·	·	i	·	·
CCCCN(CCCC)S(=O)(=O)c1ccc(C(=O)Nc2sc3c(c2C(N)=O)CCN(CC)C3)cc1	i	·	-31%	i	·	·
CC1(C)CC(N2CCCC2)=CC(=[N+]2CCCCCC2)C1	i	i	?	?	12µM*	?
COc1cc(C=CC(=O)c2ccccc2)cc(OC)c1OC	23µM*	i	?	?	8.2µM*	10µM*
COc1ccc(NC(=O)C(=O)c2cn(CC(=O)N3CCCC3)c3ccccc23)cc1	?	?	11%	?	0.37µM*	?
Cc1ccc(Cn2nnc(C(=O)Nc3cccc(C)c3C)c2N)cc1	15µM*	i	-12%	i	-18%	-10%
O=[N+]([O-])c1cc(C(F)(F)F)ccc1NCCc1c[nH]c2ccc(O)cc12	i	i	-3%	i	13µM*	13µM*
O=C1C=CC(=O)N1c1ccc(O)cc1	?	i	·	i	-7%	-2%
SMILES	KB-V1 cytotox	S2 tox	ATXN2 expr inh	KB-3-1 cytotox	HT1080 IDH1KD tx	HT1080NT lethal
Cc1ccc(-c2cc(NC(=O)C(C)Oc3ccc(C)c(C)c3)on2)cc1 (centres undefined)	i	i	-6%	i	·	·
COc1cccc(-c2nnc3sc(-c4cccs4)nn23)c1	i	?	20%	i	4%	5%
CCN(C[C@H]1N[C@@](CC)(C(=O)OC)[C@H]2C(=O)N(Cc3ccccc3)C(=O)[C@@H]12)C(=O)c1ccc(C(C)(C)C)cc1	?	16µM*	?	i	21µM*	?
CC(=O)NCCNC(=O)c1ccc(Sc2ccccc2)c([N+](=O)[O-])c1	i	·	·	i	-2%	-3%
Oc1c(CN2CCCCC2)cc(Br)c2cccnc12	?	3.5µM*	4µM*	13µM*	?	?
COc1ccc(N2CC(C(=O)N/N=C/c3ccc(C)cc3)CC2=O)cc1 (centres undefined)	1.5µM*	?	?	1.8µM*	2.3µM*	3.3µM*
Clc1ccc(Cl)c(OCCCCNCc2ccccc2)c1	i	i	-13%	i	?	?
Cn1c(CNc2ccc(Cl)cc2)nc2ccccc21	21µM*	i	69%	i	-2%[9.24 µM]	-17%
Cc1ccc2nc(SCC(=O)Nc3ccc(C(N)=O)cc3)[nH]c2c1	i	·	1%	i	17%	25%
Cc1ccc(C(C)CCN2CCOc3ccc(CN4CCOCC4)cc3C2)o1 (centres undefined)	·	i	·	·	·	·
CCCc1cc(=O)oc2c3c(c4c(c12)OC(C)(C)C=C4)OC(C)C(C)C3O (centres undefined)	?	?	?	?	3.7µM*	5.8µM*
O=C(NCCCc1nc2ccccc2n1CCOc1ccccc1)C1CCCCC1	i	·	·	i	·	·
Cc1ccc(C(C(=O)NC2CCCC2)N(C(=O)Cc2cccs2)c2ccc(C)c(C)c2)o1 (centres undefined)	21µM*	i	-24%	i	?	0%
Clc1cccc(-c2nc(NCCCN3CCOCC3)c3ccccc3n2)c1	i	·	·	i	?	21µM*
CCc1ccc(/C=C/C(=O)c2c(C)cc(C)[nH]c2=O)cc1	?	?	?	23µM*	23µM*	15µM*
COc1cc(CN2CCN(Cc3ccc([N+](=O)[O-])cc3)CC2)c([N+](=O)[O-])cc1OC	i	i	·	?	-20%	-2%
